# Compound activity as filed in PubChem BioAssay.
# Compounds with a hit are over-represented: about 9.6% of the library has one in this group of screens.
# Insulin prom inh – TRM-6 insulin promoter activity inhibition; TRM-6 cells (human fetal islet line), insulin promoter-eGFP reporter, imaging; reporter expression induced with tamoxifen; inhibition, % at 2 µM; 130,000 compounds, 0.9% hits; AID 1273;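 active means inhibition above the mean plus 3 SD, with well images judged a real hit on visual review, cut at about 60% in these data, passing the limit was not always enough; inconclusive means inhibition over the cutoff but images rejected on review; inactive means inhibition not above the cutoff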
# HCT116 bCat-KO – beta-catenin-lacking colon tumor cell growth suppression; HCT116 beta-catenin knockout viability, CellTiter-Glo, 60 h; stronger effect = lower value; viability, % at 10 µM; 140,000 compounds, 1.5% hits; AID 818;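 active means viability at or under a set limit, the compound median less 4 SD, cut at about 6% in these data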
# PTEN del growth – growth suppressors of cells with PTEN tumor suppressor deletion. HCT116 PTEN-null viability, CellTiter-Glo, 60 h; stronger effect = lower value. viability, % at 10 µM. 140,000 compounds, 1.2% hits. AID 827;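 active means viability at or below a set limit, 4 SD under the median of all tested compounds, cut at about 3.7% in these data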;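 further: PTEN knockout HCT116 line with beta catenin targeted HCT116 as companion control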
# Autophagy mod – alters autophagy in cells | MEF GFP-LC3 puncta imaging; test concentration mostly 10 µM | AID 463193 | 190,000 compounds, 0.98% hits | calls only at 10 µM (by protocol);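 active means percentage of spot-positive cells more than 3 SD above its plate mean, without a fluorescence outlier flag or 80% toxicity; inconclusive means no clear call, values can overlap the other calls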
# Ins promoter up – MIN6 insulin promoter up-regulation | MIN6 insulin promoter-GFP reporter, high-content imaging; stronger effect = higher value | z-score at 5 µM | 190,000 compounds, 0.3% hits | AID 1625;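 active means z-score above 3 at 5 µM with at least 500 cells counted in the well; inconclusive means wells under 500 cells, flagged as cytotoxic or low count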
# L major viab – Leishmania major promastigote growth inhibition; Leishmania major promastigotes, resazurin fluorescence viability; inhibition, % at 10 µM; 200,000 compounds, 9% hits; in the data active means inhibition above about 50%;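 further: promastigotes grown with compound for 44 hours at 28 °C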
# Numbers stand for hits; 0 = inactive; ? = inconclusive; - = not tested or not shown; + = active, no number.
SMILES,Insulin prom inh,HCT116 bCat-KO,PTEN del growth,Autophagy mod,Ins promoter up,L major viab
CCN1CCCC1CNCC(=O)Nc1ccc(OC(F)(F)F)cc1 (stereo unspecified),-,-,-,-,0,-
O=C(N/N=C/C(Cl)=C/c1ccc([N+](=O)[O-])cc1)C(=O)Nc1ccc(C(=O)O)cc1,-,-,-,-,0,-
Cc1cccc(OCCCCCn2ccnc2)c1C,0,0,0,0,0,99
COc1ccc(OCCOCCOc2ccc(C)cc2[N+](=O)[O-])cc1,0,0,0,0,0,0
CC(=O)Nc1cnn(Cc2ccc(Br)cc2)c1,0,0,0,0,0,0
O=C(c1ccc(Cl)cc1)c1ccc(CN2C(=O)c3ccccc3C2=O)o1,0,0,0,0,0,0
O=C(OCC(=O)N1CCCCC1)c1cc2ccccc2cc1O,0,0,0,0,-,0
CC(c1ccccc1)C(Cc1nc2ccccc2[nH]1)c1nc2ccccc2[nH]1 (stereo unspecified),-,-,-,0,0,95
CCCn1c(SCC(=O)N2CCN(c3ccccc3)CC2)nc2ccccc2c1=O,0,0,0,0,0,0
CNS(=O)(=O)c1cccc(C(=O)OCC(=O)Nc2ccccc2OC(F)F)c1,0,0,0,0,0,0
CN(C)CCNc1ncnc2c1sc1nc(N3CCOCC3)c3c(c12)CC(C)(C)SC3,0,1.7,1.8,0,0,101
Cc1cc(C)c(C)c(S(=O)(=O)N2CCN(CC(=O)c3c(N)n(Cc4ccccc4)c(=O)n(C)c3=O)CC2)c1C,0,0,0,0,0,99.3
CN(C)c1ccc(NS(=O)(=O)c2cc(Cl)ccc2Cl)cc1,0,0,0,0,0,63.6
COC(C[C@@H](O)[C@@H](C)[C@@H](O)COCc1ccccc1)OC,-,-,-,-,0,-
O=C1/C(=C/c2ccc([N+](=O)[O-])cc2)CCc2ccccc21,-,-,-,-,0,-
CN1CCCN(S(=O)(=O)c2ccc(Cl)c(Cl)c2)CC1,0,-,-,0,0,82
Cc1cc(C)c2nc(N3CCC(C(=O)NCCCN4CC(C)CC(C)C4)CC3)sc2c1 (stereo unspecified),0,-,-,+,0,99
Cc1cc(C=C2C(=O)c3ccccc3C2=O)c(C)n1-c1ccccc1,-,0,0,0,0,0
CCn1c(=O)[nH]c2cc(C(=O)N3CCN(c4ccccc4)CC3)ccc2c1=O,0,0,0,0,0,0
CCn1c(SCC(=O)Nc2ccc(N3CCOCC3)c(Cl)c2)nnc1-c1ccc(N)cc1,0,0,0,0,0,73
CS(=O)(=O)N(CC(=O)Nc1ccccc1C(=O)N1CCOCC1)c1ccc(Cl)cc1,-,-,-,-,0,-
O=C(NCc1ccc(Cl)cc1)C1CCC(CNc2c(N3CCCC3)c(=O)c2=O)CC1 (stereo unspecified),-,-,-,-,0,-
CCOc1ccc(Cc2n[nH]c(=S)n2Cc2ccccc2)cc1,-,-,-,0,-,0
COc1cccc(NC(=S)N(CCc2c(C)[nH]c3ccccc23)Cc2cccs2)c1,0,0,0,0,0,0
Cc1noc(C)c1S(=O)(=O)N1CCN(C(c2ccccc2)c2ccc(Cl)cc2)CC1 (stereo unspecified),-,0,0,-,0,70.9
SMILES,Insulin prom inh,HCT116 bCat-KO,PTEN del growth,Autophagy mod,Ins promoter up,L major viab
CN1CCN(C(=O)/C(=C/c2ccccc2)c2ccccc2)CC1,0,0,0,0,0,0
CCOC(=O)c1ccc(Oc2nc(OC)nc(N(C)C)n2)cc1,0,0,0,0,0,0
COc1cccc(C(=O)N2CCN(C3CCC(c4ccccc4)CC3)CC2)c1 (stereo unspecified),-,0,0,0,0,88.9
COc1ccc(S(=O)(=O)N(C)C)cc1NCC(=O)Nc1ccc(Br)cc1F,0,0,0,0,-,57
CN1CCC(C2(O)c3ccccc3CCc3ccccc32)CC1,0,0,0,0,0,0
C=CCOc1ccccc1CN1CCSCC1,-,0,0,0,0,98
S=C(NC12CC3CC(CC(C3)C1)C2)N1CCCC1,0,0,0,0,0,53
CCc1cccc(CC)c1-n1c(SCn2nnc3ccccc3c2=O)nnc1-c1cccnc1,-,0,0,0,0,67.2
O=C(N/N=C/c1cccc(O)c1)c1csc2ccccc12,0,0,0,0,0,69
Cc1[nH]n(-c2ccccc2)c(=O)c1/C=N/Nc1nncc(-c2ccccc2)n1,0,0,0,0,0,100
O=C(NNc1nc2cc3c(cc2s1)OCCO3)c1ccc(F)cc1,0,-,-,0,0,0
Cc1nc(-c2ccc(C(=O)Nc3ccc(F)cc3)cc2)cs1,0,-,-,0,0,0
Cc1cc(NC(=O)c2cnccn2)no1,-,0,0,0,0,0
COc1ccccc1-c1nnc(NC(=O)c2ccc(S(=O)(=O)N(C)Cc3ccccc3)cc2)o1,0,0,0,0,0,97
O=C(Cc1ccc(F)cc1)Nc1cccc2cccnc12,0,0,0,0,0,0
COc1cccc(-c2nnc(NC(=O)c3ccc4ncsc4c3)o2)c1,0,0,0,0,0,82
COc1ccc2cc(C(=O)C3CCCN(C(=O)c4ccnn4C)C3)ccc2c1 (stereo unspecified),-,-,-,-,0,-
CCOC(=O)c1sc(NC(=O)CSc2n[nH]c(-c3ccccc3)n2)c(C#N)c1C,-,0,0,+,0,0
COc1cccc(/C=N/Nc2nc3ccccc3n3cnnc23)c1O,-,5.8,0,0,0,76
Fc1ccc(C(c2ccc(F)cc2)N2CCN(C/C=C/c3ccccc3)CC2)cc1,0,0,0,0,-,53
CCCCC[n+]1cccc2c3ccccc3ccc21,0,-,-,0,0,100.3
Cc1cc(SCC(=O)OCC(=O)NC(C)c2ccccc2)c(C)cc1Br (stereo unspecified),0,0,0,0,0,51.2
CCOC(=O)c1cc(-c2cccc(C(F)(F)F)c2)nc2nc(SC)[nH]c(=O)c12,0,0,0,0,-,0
CCOC(=O)c1c(NC(=O)C2CCCN(S(=O)(=O)c3ccc(C)cc3)C2)sc2c1CCCC2 (stereo unspecified),0,0,0,0,0,0
CCCC(=O)NC(c1ccc(N(C)C)cc1)c1c(O)ccc2ccccc12 (stereo unspecified),0,0,0,0,0,100
SMILES,Insulin prom inh,HCT116 bCat-KO,PTEN del growth,Autophagy mod,Ins promoter up,L major viab
CCOc1cc(NC(=O)C2CC2)c(OCC)cc1NC(=O)c1cccnc1,-,-,-,-,0,-
COc1ccc(C(=O)NCc2ccc(C)cc2)cc1S(=O)(=O)N1CCCc2ccccc21,0,0,0,0,-,99
CCCC(=O)NCc1cc(-c2nn(C)c(=O)c3ccccc23)ccc1C,0,0,0,0,0,0
O=C(Nc1ccccc1)C1CCCN(S(=O)(=O)c2ccc(-n3cnnn3)cc2)C1 (stereo unspecified),0,0,0,0,0,0
CCN(CC)CCNc1ncnc2c1sc1nc(N3CCOCC3)c3c(c12)CC(C)(C)SC3,0,1.6,1.5,0,0,100
CN1CCC(OC(=O)c2ccc(Cl)cc2Cl)CC1,-,-,-,0,0,96.3
Cc1ccc(/C(O)=C/c2nc3ccccc3oc2=O)cc1,-,-,-,-,0,-
CC(=O)Nc1ccc(S(=O)(=O)Oc2ccc(C=O)cc2)cc1,0,0,0,0,0,78.3
